For 19 compounds, Percent Effect results are on record in ChEMBL document CHEMBL3988442, “University of Dundee, Small-Polar-MMV Screening Library” (2021).

Assay [1] addresses T1, Aspartate--tRNA(Asp/Asn) ligase (Mycobacterium tuberculosis (strain ATCC 25618 / H37Rv)) (UniProt P9WFW3).
T1 sequence (whole entry): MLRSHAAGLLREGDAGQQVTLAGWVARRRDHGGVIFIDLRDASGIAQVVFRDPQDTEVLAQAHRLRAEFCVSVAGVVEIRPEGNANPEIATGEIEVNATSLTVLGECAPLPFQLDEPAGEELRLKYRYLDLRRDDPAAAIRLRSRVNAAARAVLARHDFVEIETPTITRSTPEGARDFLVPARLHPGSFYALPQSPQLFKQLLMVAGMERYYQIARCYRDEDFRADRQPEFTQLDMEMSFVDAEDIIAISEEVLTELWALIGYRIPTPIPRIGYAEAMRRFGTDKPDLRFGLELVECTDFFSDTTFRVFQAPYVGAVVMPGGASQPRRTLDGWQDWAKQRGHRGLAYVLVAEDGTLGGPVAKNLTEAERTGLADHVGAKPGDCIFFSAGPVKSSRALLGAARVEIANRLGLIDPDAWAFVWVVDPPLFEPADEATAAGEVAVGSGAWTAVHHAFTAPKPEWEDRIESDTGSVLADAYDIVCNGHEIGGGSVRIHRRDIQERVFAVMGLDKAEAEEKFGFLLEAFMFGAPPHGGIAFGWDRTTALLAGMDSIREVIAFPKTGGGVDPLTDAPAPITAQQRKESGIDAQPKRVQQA
Put plainly: Assay for Asp RNA synthetase-1 from Mycobacterium tuberculosis. Format: functional. Further details: scale not given: direction of the effect not stated beside the values. Particulars: 30 µM.

The target of assay [2] is Shiga toxin 2 (Escherichia coli O157:H7) (UniProt P09385+P09386). Put plainly: E. coli 0.157:H7 Shiga Toxin SOP - stx2 screening assay. Type of assay: functional. On the set-up: scale not given: direction of the effect not stated beside the values. Particulars: 30 µM.

As to `O=C(Cn1ccc2c(Cl)cccc21)N[C@@H](C(=O)O)c1ccccc1`, the figures for the Percent Effect in assay [1] and in assay [2] were -6.24% and -13.8%, respectively.
On to `CC(C)(C)c1nc(CN2CCCC2Cn2cccn2)no1` (stereo not drawn), for which the Percent Effect in assay [1] was -2.09%; in assay [2], -50.8%.
The matching figures for `NC(=O)c1cccc(CC2CCN(C(=O)CCCN3CCOCC3)C2)c1` (stereo not drawn): 6.21% and -6.5%.
Turning to `CC(=O)N(Cc1noc(C)n1)C1CCN(Cc2ccon2)C1` (stereo not drawn), the Percent Effect in assay [1] is -1.5%; in assay [2], -70.9%.
Consider `Cc1cc(N2CCCN(C(=O)Cc3csc(C)n3)CC2)ccn1`, for which the Percent Effect in assay [1] amounted to 0.502%; in assay [2], 3.59%.
Taken in the same sequence, the figures for `COc1ccc(CN2CCn3cc(CN4CCCCC4)nc3C2)cc1` were 4.3% and -5.01%.
The matching figures for `O=C(CCc1cc2n(n1)CCCN(Cc1ccccc1F)C2)NC1CC1`: -1.95% and -4.17%.
For the compound `CCn1cc(CN(C)S(=O)(=O)c2ccc(Cl)cc2)cn1`, the Percent Effect in assay [1] was -1.31%; in assay [2], -34%.
As to `Cc1cc(CN2CCC(c3ccnn3CCO)CC2)no1`, the Percent Effect in assay [1] was -1.46%; in assay [2] it was -16.1%.
For `COCCNC(=O)c1ccc(C)c(-n2cccc2)c1`, the Percent Effect in assay [1] was -0.779%; in assay [2], -6.48%.
Regarding `c1cnc(N2CCOCC3(CCCN(CC4CC4)C3)C2)cn1` (stereo not drawn), the Percent Effect in assay [1] was 0.0873%; in assay [2] it was -8.06%.
For `COCc1ccccc1CNc1nnc(C)c(C)c1C#N`, the values for the Percent Effect in assay [1] and in assay [2] were 7.84% and 29.7%, respectively.
On to `CCn1cc(CN2CCCn3nc(CNC(=O)C4CCC4)cc3C2)cn1`, for which the Percent Effect was 4.07% in assay [1] and -31% in assay [2].
`Cc1nc(C2CCCN2C(=O)c2cnns2)no1` (stereo not drawn): the Percent Effect in assay [1] was -4.19%; in assay [2] it was 27.5%.
Turning to `Cc1cc(O)c(OCC(=O)/N=c2\[nH]cc(C)s2)cn1`, the Percent Effect is -2.4% in assay [1] and -6.58% in assay [2].
For `Cc1cc(C)c2c(OCC(=O)NC(C)C)nn(C)c2n1`, the Percent Effect was -1.15% in assay [1] and -0.409% in assay [2].
For `CCc1nc(CC(=O)N2CCOCC2c2ncon2)cs1` (stereo not drawn), the Percent Effect in assay [1] was 1.11%; in assay [2], 11.7%.
Consider `CC(C)OCCCNC(=O)CN1CCC(N2CCN(C)C2=O)CC1`, for which the Percent Effect is -3% in assay [1] and -14.1% in assay [2].
The matching figures for `Cc1ncnc2c1CCN(Cc1ccccn1)CC2`: 1.8% and -19.4%.
